# Reference: the supplement of paper PMC8728848
# Only a selection was taken, and the strongest signals are over-represented in it overall.
# B1: his-Lectin-24A (Drosophila melanogaster) (protein)
# chain: MFRLSVLVLNLLLVSHEFSAGTAKIEIQPLPALCNGYCFPTLKPVMEYVAIHQDKWNTCTEILANEARKDQIQLNIQLDALKADVSNIKASQLSKDEKLDRMEREQFAMHESLETINRYLTVKLDRTKLQLEAIKNTMDYMKAQMDGYFSAINGVQCLQPGFEKIGDRYFYIEEDVELNWLDAQAKCRRMGGHLASIKTKQEFDAIVEKLDDSKSYFLGVNENTKTGDFVSAASGKSCLYHEWGPGEPHHNNDQERCVSILRKLMHVGNCTYEKRFICQYGI
# Assays:
# Test in all cases: glycan array binding signal (z-score within array); higher = stronger binding
# Details in all cases: glycan notation: IUPAC condensed, linker removed
# [1] = target: Fuc(a1-2)Gal(b1-3)[Fuc(a1-4)]GlcNAc
# Method in brief: (§1)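 The binding signal is a Z-score computed within each array. Data were drawn from 3228 arrays in the Consortium for Functional Glycomics database, restricted to those with a known protein sequence. Scores were averaged over arrays of the same protein sequence at different concentrations or buffers, and over linkers, and negative values can be taken as non-binding.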
# [2] = target: Fuc(a1-2)Gal(b1-4)GlcNAc(b1-2)[Fuc(a1-2)Gal(b1-4)GlcNAc(b1-4)]Man(a1-3)[Fuc(a1-2)Gal(b1-4)GlcNAc(b1-2)Man(a1-6)]Man(b1-4)GlcNAc(b1-4)GlcNAc
# Method in brief: as §1
# [3] = target: Fuc(a1-2)Gal(b1-4)GlcNAc(b1-3)GalNAc
# Method in brief: as §1
# [4] = target: Fuc(a1-2)Gal(b1-4)GlcNAc(b1-3)[Fuc(a1-3)[Gal(b1-4)]GlcNAc(b1-6)]Gal(b1-4)Glc
# Method in brief: as §1
# [5] = target: Fuc(a1-2)Gal(b1-4)[Fuc(a1-3)]GlcNAc(b1-2)[Fuc(a1-2)Gal(b1-4)[Fuc(a1-3)]GlcNAc(b1-4)]Man(a1-3)[Fuc(a1-2)Gal(b1-4)[Fuc(a1-3)]GlcNAc(b1-2)Man(a1-6)]Man(b1-4)GlcNAc(b1-4)GlcNAc
# Method in brief: as §1
# [6] = target: Fuc(a1-2)Gal6S(b1-4)Glc
# Method in brief: as §1
# [7] = target: Fuc(a1-2)[Gal(a1-3)]Gal(b1-4)GlcNAc(b1-2)Man(a1-3)[Fuc(a1-2)[Gal(a1-3)]Gal(b1-4)GlcNAc(b1-2)Man(a1-6)]Man(b1-4)GlcNAc(b1-4)GlcNAc
# Method in brief: as §1
# [8] = target: Fuc(a1-2)[Gal(a1-3)]Gal(b1-4)GlcNAc(b1-6)GalNAc
# Method in brief: as §1
# [9] = target: Fuc(a1-3)[Gal(b1-4)]GlcNAc(b1-2)Man(a1-3)[Fuc(a1-3)[Gal(b1-4)]GlcNAc(b1-2)Man(a1-6)]Man(b1-4)GlcNAc(b1-4)[Fuc(a1-6)]GlcNAc
# Method in brief: as §1
# [10] = target: Fuc(a1-3)[Gal3S(b1-4)]Glc
# Method in brief: as §1
# [11] = target: Gal(a1-3)Gal(b1-3)GlcNAc(b1-2)Man(a1-3)[Gal(a1-3)Gal(b1-3)GlcNAc(b1-2)Man(a1-6)]Man(b1-4)GlcNAc(b1-4)GlcNAc
# Method in brief: as §1
# [12] = target: Gal(a1-3)Gal(b1-3)GlcNAc(b1-6)GalNAc
# Method in brief: as §1
# [13] = target: Gal(a1-3)Gal(b1-4)GlcNAc
# Method in brief: as §1
# [14] = target: Gal(b1-3)GlcNAc(b1-2)Man(a1-3)[Gal(b1-3)GlcNAc(b1-2)Man(a1-6)]Man(b1-4)GlcNAc(b1-4)GlcNAc
# Method in brief: as §1
# [15] = target: Gal(b1-3)GlcNAc(b1-3)Gal(b1-4)GlcNAc(b1-3)Gal(b1-4)GlcNAc(b1-2)[Gal(b1-3)GlcNAc(b1-3)Gal(b1-4)GlcNAc(b1-3)Gal(b1-4)GlcNAc(b1-6)]Man(a1-6)[Gal(b1-3)GlcNAc(b1-3)Gal(b1-4)GlcNAc(b1-3)Gal(b1-4)GlcNAc(b1-2)Man(a1-3)]Man(b1-4)GlcNAc(b1-4)[Fuc(a1-6)]GlcNAc
# Method in brief: as §1
# [16] = target: Gal(b1-3)[Fuc(a1-4)]GlcNAc(b1-6)GalNAc
# Method in brief: as §1
# [17] = target: Gal(b1-4)GlcNAc(b1-2)Man(a1-3)Man(b1-4)GlcNAc(b1-4)GlcNAc
# Method in brief: as §1
# [18] = target: Gal(b1-4)GlcNAc(b1-2)Man(a1-6)[Man(a1-3)]Man(b1-4)GlcNAc(b1-4)GlcNAc
# Method in brief: as §1
# [19] = target: Gal(b1-4)GlcNAc(b1-2)[Gal(b1-4)GlcNAc(b1-4)]Man(a1-3)[GlcNAc(b1-4)][Gal(b1-4)GlcNAc(b1-2)Man(a1-6)]Man(b1-4)GlcNAc(b1-4)GlcNAc
# Method in brief: as §1
# [20] = target: Gal(b1-4)GlcNAc(b1-2)[Gal(b1-4)GlcNAc(b1-6)]Man(a1-6)[Gal(b1-4)GlcNAc(b1-2)Man(a1-3)]Man(b1-4)GlcNAc(b1-4)GlcNAc
# Method in brief: as §1
# [21] = target: Gal(b1-4)GlcNAc(b1-3)Gal(b1-4)GlcNAc(b1-3)Gal(b1-4)GlcNAc
# Method in brief: as §1
# [22] = target: Gal(b1-4)GlcNAc(b1-3)Gal(b1-4)GlcNAc(b1-3)Gal(b1-4)GlcNAc(b1-3)Gal(b1-4)GlcNAc(b1-2)Man(a1-3)[Gal(b1-4)GlcNAc(b1-3)Gal(b1-4)GlcNAc(b1-3)Gal(b1-4)GlcNAc(b1-3)Gal(b1-4)GlcNAc(b1-2)Man(a1-6)]Man(b1-4)GlcNAc(b1-4)[Fuc(a1-6)]GlcNAc
# Method in brief: as §1
# [23] = target: Gal(b1-4)GlcNAc(b1-3)Gal(b1-4)GlcNAc(b1-3)Gal(b1-4)GlcNAc(b1-3)Gal(b1-4)GlcNAc(b1-3)Gal(b1-4)GlcNAc(b1-2)Man(a1-3)[Gal(b1-4)GlcNAc(b1-3)Gal(b1-4)GlcNAc(b1-3)Gal(b1-4)GlcNAc(b1-3)Gal(b1-4)GlcNAc(b1-3)Gal(b1-4)GlcNAc(b1-2)Man(a1-6)]Man(b1-4)GlcNAc(b1-4)GlcNAc
# Method in brief: as §1
# [24] = target: Gal(b1-4)GlcNAc(b1-6)[Gal(b1-4)GlcNAc(b1-3)]GalNAc
# Method in brief: as §1
# [25] = target: Gal3S(b1-4)[Fuc(a1-3)]GlcNAc6S
# Method in brief: as §1
# [26] = target: GalNAc3S(b1-4)GlcNAc3S
# Method in brief: as §1
# [27] = target: GalNAc4S6S(b1-4)GlcNAc
# Method in brief: as §1
# [28] = target: Glc(a1-4)Glc
# Method in brief: as §1
# [29] = target: GlcA(b1-3)Gal
# Method in brief: as §1
# [30] = target: GlcNAc(a1-4)Gal(b1-4)GlcNAc(b1-3)Gal(b1-4)Glc
# Method in brief: as §1
# [31] = target: GlcNAc(b1-2)[GlcNAc(b1-4)]Man(a1-3)[GlcNAc(b1-4)][GlcNAc(b1-2)[GlcNAc(b1-6)]Man(a1-6)]Man(b1-4)GlcNAc(b1-4)[Fuc(a1-6)]GlcNAc
# Method in brief: as §1
# [32] = target: GlcNAc(b1-2)[GlcNAc(b1-6)]Man(a1-6)[GlcNAc(b1-2)Man(a1-3)]Man(b1-4)GlcNAc(b1-4)[Fuc(a1-6)]GlcNAc
# Method in brief: as §1
# [33] = target: GlcNAc(b1-3)Gal(b1-4)GlcNAc(b1-3)Gal(b1-4)GlcNAc(b1-3)Gal(b1-4)GlcNAc(b1-3)Gal(b1-4)GlcNAc(b1-2)Man(a1-3)[GlcNAc(b1-3)Gal(b1-4)GlcNAc(b1-3)Gal(b1-4)GlcNAc(b1-3)Gal(b1-4)GlcNAc(b1-3)Gal(b1-4)GlcNAc(b1-2)Man(a1-6)]Man(b1-4)GlcNAc(b1-4)GlcNAc
# Method in brief: as §1
# [34] = target: GlcNAc(b1-6)Gal(b1-4)GlcNAc
# Method in brief: as §1
# [35] = target: Kdn(a2-3)Gal(b1-3)GalNAc
# Method in brief: as §1
# [36] = target: MurNAc(b1-4)GlcNAc
# Method in brief: as §1
# [37] = target: Neu5Ac(a2-3)Gal(b1-3)[GlcNAc(b1-6)]GalNAc
# Method in brief: as §1
# [38] = target: Neu5Ac(a2-3)Gal(b1-4)GlcNAc(b1-2)[Neu5Ac(a2-3)Gal(b1-4)GlcNAc(b1-4)]Man(a1-3)[GlcNAc(b1-4)][Neu5Ac(a2-3)Gal(b1-4)GlcNAc(b1-2)[Neu5Ac(a2-3)Gal(b1-4)GlcNAc(b1-6)]Man(a1-6)]Man(b1-4)GlcNAc(b1-4)GlcNAc
# Method in brief: as §1
# [39] = target: Neu5Ac(a2-3)Gal(b1-4)GlcNAc(b1-2)[Neu5Ac(a2-3)Gal(b1-4)GlcNAc(b1-6)]Man(a1-6)[Neu5Ac(a2-3)Gal(b1-4)GlcNAc(b1-2)Man(a1-3)][GlcNAc(b1-4)]Man(b1-4)GlcNAc(b1-4)GlcNAc
# Method in brief: as §1
# [40] = target: Neu5Ac(a2-6)Gal(b1-4)GlcNAc(b1-2)Man
# Method in brief: as §1
# [41] = target: Neu5Ac(a2-6)Gal(b1-4)GlcNAc(b1-2)Man(a1-3)[GlcNAc(b1-4)][Neu5Ac(a2-6)Gal(b1-4)GlcNAc(b1-2)Man(a1-6)]Man(b1-4)GlcNAc(b1-4)GlcNAc
# Method in brief: as §1
# [42] = target: Neu5Ac(a2-6)Gal(b1-4)GlcNAc(b1-2)Man(a1-3)[Man(a1-6)]Man(b1-4)GlcNAc(b1-4)GlcNAc
# Method in brief: as §1
# [43] = target: Neu5Ac(a2-6)Gal(b1-4)GlcNAc(b1-2)Man(a1-3)[Neu5Ac(a2-6)Gal(b1-4)GlcNAc(b1-2)Man(a1-6)]Man(b1-4)GlcNAc(b1-4)GlcNAc
# Method in brief: as §1
# [44] = target: Neu5Ac(a2-6)Gal(b1-4)GlcNAc(b1-2)Man(a1-6)Man(b1-4)GlcNAc(b1-4)GlcNAc
# Method in brief: as §1
# [45] = target: Neu5Ac(a2-6)Gal(b1-4)GlcNAc(b1-2)Man(a1-6)[Man(a1-3)]Man(b1-4)GlcNAc(b1-4)GlcNAc
# Method in brief: as §1
# [46] = target: Neu5Ac(a2-6)Gal(b1-4)GlcNAc(b1-3)Gal(b1-4)GlcNAc(b1-3)[Neu5Ac(a2-6)Gal(b1-4)GlcNAc(b1-3)Gal(b1-4)GlcNAc(b1-6)]GalNAc
# Method in brief: as §1
# [47] = target: Neu5Ac(a2-8)Neu5Ac(a2-3)Gal(b1-3)GalNAc(b1-4)[Neu5Ac(a2-3)]Gal(b1-4)Glc
# Method in brief: as §1
binder,measurement,setting,value
B1,glycan array binding signal (z-score),[1],-0.536
same,glycan array binding signal (z-score),[2],2.61
same,glycan array binding signal (z-score),[3],-0.522
same,glycan array binding signal (z-score),[4],2.69
same,glycan array binding signal (z-score),[5],-0.328
same,glycan array binding signal (z-score),[6],-0.34
same,glycan array binding signal (z-score),[7],2.02
same,glycan array binding signal (z-score),[8],0.328
same,glycan array binding signal (z-score),[9],0.275
same,glycan array binding signal (z-score),[10],-1.19
same,glycan array binding signal (z-score),[11],2.35
same,glycan array binding signal (z-score),[12],-0.445
same,glycan array binding signal (z-score),[13],0.285
same,glycan array binding signal (z-score),[14],1.74
same,glycan array binding signal (z-score),[15],1.49
same,glycan array binding signal (z-score),[16],2.34
same,glycan array binding signal (z-score),[17],0.019
same,glycan array binding signal (z-score),[18],2.68
same,glycan array binding signal (z-score),[19],-1.25
same,glycan array binding signal (z-score),[20],-0.553
same,glycan array binding signal (z-score),[21],-0.79
same,glycan array binding signal (z-score),[22],3.44
same,glycan array binding signal (z-score),[23],4.07
same,glycan array binding signal (z-score),[24],0.403
same,glycan array binding signal (z-score),[25],0.382
same,glycan array binding signal (z-score),[26],3.3
same,glycan array binding signal (z-score),[27],6.71
same,glycan array binding signal (z-score),[28],-0.592
same,glycan array binding signal (z-score),[29],0.317
same,glycan array binding signal (z-score),[30],2.7
same,glycan array binding signal (z-score),[31],2.05
same,glycan array binding signal (z-score),[32],1.69
same,glycan array binding signal (z-score),[33],0.615
same,glycan array binding signal (z-score),[34],0.608
same,glycan array binding signal (z-score),[35],0.552
same,glycan array binding signal (z-score),[36],-0.281
same,glycan array binding signal (z-score),[37],-0.036
same,glycan array binding signal (z-score),[38],2.26
same,glycan array binding signal (z-score),[39],-0.362
same,glycan array binding signal (z-score),[40],-0.44
same,glycan array binding signal (z-score),[41],-1.2
same,glycan array binding signal (z-score),[42],-0.737
same,glycan array binding signal (z-score),[43],0.078
same,glycan array binding signal (z-score),[44],1.27
same,glycan array binding signal (z-score),[45],1.07
same,glycan array binding signal (z-score),[46],0.118
same,glycan array binding signal (z-score),[47],2.87
